Assay [1] concerns the target T1, Serine/threonine-protein kinase TBK1 (Homo sapiens) (UniProt Q9UHD2).
T1 sequence (whole entry): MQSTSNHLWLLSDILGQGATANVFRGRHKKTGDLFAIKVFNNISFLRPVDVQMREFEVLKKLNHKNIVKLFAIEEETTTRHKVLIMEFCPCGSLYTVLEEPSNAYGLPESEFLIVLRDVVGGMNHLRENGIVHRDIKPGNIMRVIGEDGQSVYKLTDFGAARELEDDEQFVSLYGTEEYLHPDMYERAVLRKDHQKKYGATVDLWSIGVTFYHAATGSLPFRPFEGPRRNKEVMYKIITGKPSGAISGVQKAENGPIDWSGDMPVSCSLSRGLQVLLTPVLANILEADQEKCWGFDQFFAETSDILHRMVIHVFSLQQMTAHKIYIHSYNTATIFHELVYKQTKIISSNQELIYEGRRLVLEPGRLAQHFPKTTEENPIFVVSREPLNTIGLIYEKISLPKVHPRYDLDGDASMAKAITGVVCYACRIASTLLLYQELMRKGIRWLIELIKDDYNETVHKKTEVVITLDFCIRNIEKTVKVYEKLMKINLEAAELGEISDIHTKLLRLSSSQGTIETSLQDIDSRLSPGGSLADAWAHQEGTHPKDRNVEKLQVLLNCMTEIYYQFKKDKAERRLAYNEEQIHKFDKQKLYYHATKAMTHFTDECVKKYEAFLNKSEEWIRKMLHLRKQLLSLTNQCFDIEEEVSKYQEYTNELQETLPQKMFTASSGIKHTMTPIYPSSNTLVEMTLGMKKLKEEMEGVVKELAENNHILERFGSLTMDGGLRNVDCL
Conditions: at 10 µM.

In assay [2] the target is T2, TGF-beta receptor type-1 (Homo sapiens) (UniProt P36897).
T2 sequence (whole entry): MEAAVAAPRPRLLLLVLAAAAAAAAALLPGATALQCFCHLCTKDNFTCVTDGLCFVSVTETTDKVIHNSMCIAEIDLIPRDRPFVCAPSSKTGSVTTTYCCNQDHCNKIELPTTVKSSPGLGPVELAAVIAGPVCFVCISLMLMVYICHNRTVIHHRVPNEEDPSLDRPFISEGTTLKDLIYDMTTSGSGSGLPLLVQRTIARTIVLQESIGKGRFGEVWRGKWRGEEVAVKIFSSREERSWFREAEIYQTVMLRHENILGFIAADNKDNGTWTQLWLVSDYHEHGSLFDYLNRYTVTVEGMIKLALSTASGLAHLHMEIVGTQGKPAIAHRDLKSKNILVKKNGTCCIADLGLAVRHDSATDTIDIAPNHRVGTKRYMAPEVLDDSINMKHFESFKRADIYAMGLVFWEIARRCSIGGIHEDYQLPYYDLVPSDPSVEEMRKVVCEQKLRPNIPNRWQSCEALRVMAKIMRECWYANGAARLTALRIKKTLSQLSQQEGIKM
Conditions: at 1 µM.

Assay [3] deals with T2, TGF-beta receptor type-1 (Homo sapiens). Conditions: at 10 µM.
In assay [4] the target is Insulin-like growth factor 1 receptor (Homo sapiens) (UniProt P08069). The settings on record: at 1 µM.
Sequence of Insulin-like growth factor 1 receptor (Homo sapiens) (P08069 31-736 limits assumed): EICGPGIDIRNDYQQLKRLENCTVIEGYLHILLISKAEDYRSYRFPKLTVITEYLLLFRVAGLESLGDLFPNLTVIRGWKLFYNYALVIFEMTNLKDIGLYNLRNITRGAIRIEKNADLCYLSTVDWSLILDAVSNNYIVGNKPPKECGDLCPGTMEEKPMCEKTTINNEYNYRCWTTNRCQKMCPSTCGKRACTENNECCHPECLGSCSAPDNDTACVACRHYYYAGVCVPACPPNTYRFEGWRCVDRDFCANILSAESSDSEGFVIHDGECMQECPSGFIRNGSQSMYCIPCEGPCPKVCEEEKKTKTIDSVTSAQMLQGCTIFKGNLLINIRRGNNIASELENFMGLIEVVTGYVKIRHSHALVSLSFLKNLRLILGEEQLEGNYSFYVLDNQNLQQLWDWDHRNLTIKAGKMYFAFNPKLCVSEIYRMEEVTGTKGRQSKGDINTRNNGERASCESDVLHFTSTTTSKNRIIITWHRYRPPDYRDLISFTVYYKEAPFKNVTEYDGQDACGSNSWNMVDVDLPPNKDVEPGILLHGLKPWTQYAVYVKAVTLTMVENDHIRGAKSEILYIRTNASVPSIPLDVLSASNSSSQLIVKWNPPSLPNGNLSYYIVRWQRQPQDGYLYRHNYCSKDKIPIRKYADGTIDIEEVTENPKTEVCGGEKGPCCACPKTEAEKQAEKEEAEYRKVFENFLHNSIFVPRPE
Sequence of Insulin-like growth factor 1 receptor (Homo sapiens) (P08069 741-1367 limits assumed): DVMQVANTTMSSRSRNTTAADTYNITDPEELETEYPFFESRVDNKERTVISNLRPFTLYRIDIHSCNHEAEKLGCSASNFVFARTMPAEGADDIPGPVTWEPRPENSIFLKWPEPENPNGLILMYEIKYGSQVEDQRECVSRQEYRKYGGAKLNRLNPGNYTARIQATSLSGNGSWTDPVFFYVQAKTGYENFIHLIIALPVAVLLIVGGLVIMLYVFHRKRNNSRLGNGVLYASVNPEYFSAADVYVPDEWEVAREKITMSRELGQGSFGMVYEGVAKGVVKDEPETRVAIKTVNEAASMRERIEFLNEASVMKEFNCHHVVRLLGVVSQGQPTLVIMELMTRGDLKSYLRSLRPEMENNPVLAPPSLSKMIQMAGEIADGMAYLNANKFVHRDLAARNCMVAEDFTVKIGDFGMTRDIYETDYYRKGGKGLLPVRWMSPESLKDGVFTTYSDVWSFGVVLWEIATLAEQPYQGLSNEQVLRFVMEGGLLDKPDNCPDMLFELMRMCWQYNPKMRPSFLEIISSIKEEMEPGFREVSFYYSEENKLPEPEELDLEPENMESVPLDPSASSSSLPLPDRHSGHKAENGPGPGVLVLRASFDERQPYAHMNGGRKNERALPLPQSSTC
Assay [5] shares this target. Conditions: at 10 µM.
The target in assay [6] is T3, Inhibitor of nuclear factor kappa-B kinase subunit alpha (Homo sapiens) (UniProt O15111).
T3 sequence (whole entry): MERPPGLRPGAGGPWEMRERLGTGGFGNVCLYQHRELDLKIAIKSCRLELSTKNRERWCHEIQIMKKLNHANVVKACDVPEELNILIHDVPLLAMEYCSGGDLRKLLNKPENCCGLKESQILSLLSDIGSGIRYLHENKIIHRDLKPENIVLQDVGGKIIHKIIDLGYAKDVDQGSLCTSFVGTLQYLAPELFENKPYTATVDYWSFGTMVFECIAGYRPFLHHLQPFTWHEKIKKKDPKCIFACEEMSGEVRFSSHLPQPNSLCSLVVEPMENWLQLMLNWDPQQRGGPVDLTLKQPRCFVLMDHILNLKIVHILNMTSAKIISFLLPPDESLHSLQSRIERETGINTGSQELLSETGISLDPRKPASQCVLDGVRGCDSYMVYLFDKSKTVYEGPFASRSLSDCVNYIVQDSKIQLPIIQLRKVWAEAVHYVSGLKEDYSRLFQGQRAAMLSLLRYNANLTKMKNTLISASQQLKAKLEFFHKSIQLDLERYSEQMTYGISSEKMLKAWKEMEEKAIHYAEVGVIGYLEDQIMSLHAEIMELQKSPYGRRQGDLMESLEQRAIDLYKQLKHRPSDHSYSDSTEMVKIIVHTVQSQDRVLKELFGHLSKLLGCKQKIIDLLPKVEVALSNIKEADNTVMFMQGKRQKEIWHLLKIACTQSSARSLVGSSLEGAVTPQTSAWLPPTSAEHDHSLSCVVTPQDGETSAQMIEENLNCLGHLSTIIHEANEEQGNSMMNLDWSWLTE
Conditions: at 1 µM.

The target of assay [7] is T3, Inhibitor of nuclear factor kappa-B kinase subunit alpha (Homo sapiens). Conditions: at 10 µM.
For assay [8], the target named is T4, Inhibitor of nuclear factor kappa-B kinase subunit beta (Homo sapiens) (UniProt O14920).
T4 sequence (whole entry): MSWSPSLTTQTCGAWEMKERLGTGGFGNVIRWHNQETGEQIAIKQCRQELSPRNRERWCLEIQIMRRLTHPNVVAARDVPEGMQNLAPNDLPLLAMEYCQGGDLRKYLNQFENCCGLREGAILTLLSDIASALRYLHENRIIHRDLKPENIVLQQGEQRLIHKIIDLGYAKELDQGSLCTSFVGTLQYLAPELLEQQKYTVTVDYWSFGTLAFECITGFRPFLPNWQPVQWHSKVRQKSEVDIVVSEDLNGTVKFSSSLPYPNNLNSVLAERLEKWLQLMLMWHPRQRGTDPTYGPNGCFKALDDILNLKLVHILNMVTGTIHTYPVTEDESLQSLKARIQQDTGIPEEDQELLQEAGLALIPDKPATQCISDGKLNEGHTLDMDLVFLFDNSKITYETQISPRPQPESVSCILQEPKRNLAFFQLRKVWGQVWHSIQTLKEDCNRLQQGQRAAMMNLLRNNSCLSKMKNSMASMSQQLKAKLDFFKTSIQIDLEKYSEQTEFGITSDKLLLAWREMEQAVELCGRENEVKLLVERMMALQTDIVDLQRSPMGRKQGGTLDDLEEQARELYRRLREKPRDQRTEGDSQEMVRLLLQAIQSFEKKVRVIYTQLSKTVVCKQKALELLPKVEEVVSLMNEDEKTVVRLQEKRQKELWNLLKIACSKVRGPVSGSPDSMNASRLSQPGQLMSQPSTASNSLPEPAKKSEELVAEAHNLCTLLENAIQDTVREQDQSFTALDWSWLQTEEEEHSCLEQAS
Conditions: at 1 µM.

The target in assay [9] is T4, Inhibitor of nuclear factor kappa-B kinase subunit beta (Homo sapiens). The settings on record: at 10 µM.
The target of assay [10] is Insulin receptor (Homo sapiens) (UniProt P06213). Conditions: at 1 µM.
Sequence of Insulin receptor (Homo sapiens) (P06213 28-758 limits assumed): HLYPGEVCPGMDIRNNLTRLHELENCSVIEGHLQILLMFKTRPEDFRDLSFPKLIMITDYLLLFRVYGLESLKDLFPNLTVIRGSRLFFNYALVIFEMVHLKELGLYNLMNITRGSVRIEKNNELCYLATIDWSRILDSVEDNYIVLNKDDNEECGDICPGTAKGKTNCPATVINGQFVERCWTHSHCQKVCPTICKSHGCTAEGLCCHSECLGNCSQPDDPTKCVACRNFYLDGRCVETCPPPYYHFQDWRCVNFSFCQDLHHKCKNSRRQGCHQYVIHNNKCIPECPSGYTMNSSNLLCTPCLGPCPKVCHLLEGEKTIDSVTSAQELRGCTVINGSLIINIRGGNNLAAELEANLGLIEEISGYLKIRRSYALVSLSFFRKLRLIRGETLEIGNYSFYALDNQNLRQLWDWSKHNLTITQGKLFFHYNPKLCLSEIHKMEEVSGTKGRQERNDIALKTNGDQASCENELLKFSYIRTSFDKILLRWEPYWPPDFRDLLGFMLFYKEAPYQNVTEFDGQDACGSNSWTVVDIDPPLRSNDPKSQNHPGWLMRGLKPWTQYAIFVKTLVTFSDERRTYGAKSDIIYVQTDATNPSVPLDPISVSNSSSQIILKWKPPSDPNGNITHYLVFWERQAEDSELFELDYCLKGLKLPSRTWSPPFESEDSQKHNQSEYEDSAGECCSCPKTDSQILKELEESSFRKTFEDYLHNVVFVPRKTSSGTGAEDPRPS
Sequence of Insulin receptor (Homo sapiens) (P06213 763-1382 limits assumed): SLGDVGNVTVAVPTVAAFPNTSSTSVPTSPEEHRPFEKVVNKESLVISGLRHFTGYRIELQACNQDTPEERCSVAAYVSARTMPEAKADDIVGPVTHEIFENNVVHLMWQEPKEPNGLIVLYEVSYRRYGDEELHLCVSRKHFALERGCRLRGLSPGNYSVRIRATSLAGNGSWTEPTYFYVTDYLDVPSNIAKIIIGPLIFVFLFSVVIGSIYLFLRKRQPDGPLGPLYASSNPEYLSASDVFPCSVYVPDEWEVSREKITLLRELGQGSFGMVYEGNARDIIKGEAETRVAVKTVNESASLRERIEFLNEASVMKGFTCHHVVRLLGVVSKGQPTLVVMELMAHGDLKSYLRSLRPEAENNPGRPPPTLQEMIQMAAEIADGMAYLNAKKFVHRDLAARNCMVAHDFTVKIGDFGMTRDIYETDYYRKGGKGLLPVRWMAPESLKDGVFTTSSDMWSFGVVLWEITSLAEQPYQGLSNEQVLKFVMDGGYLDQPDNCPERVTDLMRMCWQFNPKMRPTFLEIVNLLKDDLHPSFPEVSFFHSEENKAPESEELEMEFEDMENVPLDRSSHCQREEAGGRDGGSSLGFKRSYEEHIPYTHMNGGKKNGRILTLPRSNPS

Consider `O=c1cc(-c2cccc3c2Sc2ccccc2S3)oc(N2CCOCC2)c1`, for which the residual activity came to 80% in assay [1]; 114% in assay [2]; 88% in [3]; 105% in [4]; 101% in assay [5]; 98% in assay [6]. The residual activity is 93% in assay [7], 106% in assay [8], 103% in [9] and 105% in [10].

The values above are taken from ChEMBL document CHEMBL2218924, “A broad activity screen in support of a chemogenomic map for kinase signalling research and drug discovery” (Biochem J, 2013).
